Test results from PubChem BioAssay.

Tested on: Lefty1
Experiment: Lefty1 protein binding to printed compounds – biochemical, small-molecule microarray, 635/667 nm fluorescence, primary screen (AID 1139)
Details: fluorescence 635/667, higher = more signal

| Structure (SMILES) | composite z-score |
| --- | --- |
| CC(C)=CCN[C@H](CO)c1ccccc1 | 0.564 |
| CCCC#C[Si](O[C@H](CC)c1cn(Cc2cccc(Cl)c2)nn1)(C(C)C)C(C)C | 0.467 |
| C=CCOC(=O)[C@H]1[C@@H]2C(=O)O[C@@H](c3ccccc3)[C@@H](c3ccccc3)N2[C@@H](c2ccc(OCCOC(=O)[C@H]3C[C@H]4C(=O)N[C@@H](CCCCNC(C)=O)C(=O)N4[C@H]3c3cccc(OCCO)c3)cc2)[C@]12C(=O)Nc1ccccc12 | 1.08 |
| C=C(COC)/C(=C/C[C@@H](OC(=O)c1ccncc1)c1ccc(CO)o1)c1cc(C(=O)OC)ccc1OC | 1.64 |
| CC(C)C(=C=CC[C@@H](O)c1ccc(OCCO)cc1)C[C@@H](O)COCc1ccccc1 | 1.58 |
| CCCCCCc1nc(-c2cc(C)c(OC)c(C)c2)cc2c1[Si](C(C)C)(C(C)C)OC2 | 0.275 |
| COc1cc2c(cc1O)C(C1CC1)N(Cc1sc3ccccc3c1Cl)CC2 (stereo not given) | -0.619 |
| COCCOC(=O)N1C(=O)[C@@]2(c3cc(C#CCC(C(=O)OC)C(=O)OC)ccc31)[C@H](C(=O)N1CCN(c3ncccn3)CC1)[C@H]1C(=O)O[C@H](c3ccccc3)[C@H](c3ccccc3)N1[C@@H]2c1ccccc1OCCO | 1.54 |
| C[C@H]1NC(=O)[C@@]23C(=O)N[C@@H](Cc4ccccc4)C2[C@H](C)[C@@]2(C)O[C@H]2C3/C=C/C/C=C\CNC(=O)[C@@H]2CCCN2C1=O (stereo not given in full) | 0.946 |
| CCOC(=O)C[C@H]1[C@H](OC(=O)c2ccc(C(=O)c3ccccc3)cc2)[C@@H](NC(=O)c2ccc3ccccc3n2)c2cc(OCCCO)ccc2N1C(=O)c1ccccc1 | 1.63 |
